Laboratory results from PubChem BioAssay AID751 (NMMLSC, 2007).
Among all 24,000 compounds or so, about 40 (0.2%) were called active.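 How the source made its calls: active means inhibition of disassembly above about 33% (limit read from the data); inconclusive means likely self-fluorescent, control bead median signal at least 40; inactive means the rest.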 For the sample, actives were picked, then their nearest neighbours and some compounds at random.

system: 26S proteasome (yeast, GFP-tagged, ATP-dependent disassembly); test: blockers of yeast 26S proteasome breakdown – biochemical, bead-based flow cytometry, GFP-tagged proteasome, primary screen (AID 751); details: anti-FLAG beads, active compounds read high, concentration not given here;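 further: plate controls were ATP control with full disassembly for no effect and ATP-gamma-S intact proteasomes for full effect; higher percent means more bead fluorescence retained so stronger block of disassembly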

Inhibition of disassembly, inactive:
CC1C=CCC2C(=O)N(c3cccc(C(=O)N4CCCCCC4)c3)C(=O)C12 (stereo not drawn) -0.22%, CCCCOC(=O)Nc1nccs1 0.85%, COc1ccc2oc(=O)c(C(=O)N3CCN(c4ccccc4F)CC3)cc2c1 -0.83%, CCOC(=O)N1CCN(S(=O)(=O)c2cc(Br)cc3c2N(C(=O)C2CC2)CC3)CC1 3.18%, O=C(COc1ccccc1F)NC1CC1 -1.13%, Cc1ccc(C(CC(=O)O)Nc2nc(N3CCCCC3)nc(N3CCCCC3)n2)cc1 (stereo not drawn) 0.5%, COc1cc(C(O)c2nc3ccccc3n2C)cc(OC)c1OC (stereo not drawn) 1.95%, Cc1ccc(C2CC(c3cccc(Br)c3)n3nc(N)nc3N2)cc1 (stereo not drawn) 0.65%, CCc1ccc(NC(=O)CSc2nc3ccccc3c(=O)n2CCN2CCOCC2)cc1 -3.37%, C#CC(C)(C)NC(=O)CSc1nc2c(c(=O)n(C)c(=O)n2C)n1CCCC 0.06%, COc1cccc(-n2c(Cc3cc(=O)[nH]c(=O)[nH]3)nnc2SCC(=O)Nc2ccccc2)c1 -1.55%, CCOc1ccc(OCC)c(NC(=O)C(NS(=O)(=O)c2ccc3c(c2)oc(=O)n3C)C(C)C)c1 (stereo not drawn) -0.66%, CC(C)CNS(=O)(=O)c1ccc(OCC(=O)Nc2ccc3c(c2)OCO3)c(Cl)c1 0.65%, Cc1noc(C)c1S(=O)(=O)N(CC(=O)NCc1ccc(Cl)cc1)c1ccc2c(c1)OCO2 -0.25%, Cc1c(C(=O)N2CC(C)OC(C)C2)sc2nc(-c3ccccc3)cn12 (stereo not drawn) 0.65%, COCCNC(=S)c1ccc(OC)cc1 -2.83%, CC(c1nnc(SCC(=O)Nc2sccc2C#N)n1-c1ccc(Cl)cc1)N(C)C (stereo not drawn) 0.73%, Cc1cc(Nc2ccc(Br)cc2F)n2ncnc2n1 -4.6%, CC1CCC(NC(=O)c2ccc(N3CCCC3=O)cc2)CC1 (stereo not drawn) 5.08%, COc1ccc(CN2CN(C(C)C)CSC2=S)cc1 -0.35%, CC(=O)Nc1ccc(NS(=O)(=O)c2cc(C)sc2C)cc1 1.22%, CC(=O)C1C(c2cccc(Oc3ccccc3)c2)NC(=O)NC1(O)C(F)(F)F (stereo not drawn) 3.33%, COc1ccccc1CNC(=O)CCCn1c(=O)c2ccccc2n(CC(=O)NC2CCCC2)c1=O -1.05%, Cc1ccc(C2CC(=O)NC(SCC(=O)OCc3ccccc3)=C2C#N)o1 (stereo not drawn) -1.12%, CN(CC(=O)NC1CCCCC1)S(=O)(=O)c1cccc2cccnc12 -0.29%, Cc1ccc(S(=O)(=O)N(C)CC(=O)NC2CCCC2)cc1 1.94%, COc1ccc2c(c1)CCc1c(C(=O)N3CCCC3)noc1-2 -0.25%, COc1ccc(N2C(=O)C3CCCN3C2c2cccc(OC)c2)cc1 (stereo not drawn) 0.89%, COC(=O)c1oc2ccc(Br)cc2c1NC(C)=O 0.425%, CC(C(=O)N1CCOCC1)N1c2cccc3cccc(c23)S1(=O)=O (stereo not drawn) -0.85%, CCOC(=O)N1CCC(Nc2c(NCCCN3CCN(c4ccc(OC)cc4)CC3)c(=O)c2=O)CC1 1.14%, Cc1ccc(-n2ncc3c(=O)[nH]cnc32)c(C)c1 -2.48%, O=C(Nc1c2c(nn1-c1ccc(F)cc1)CS(=O)C2)C12CC3CC(CC(C3)C1)C2 (stereo not drawn) -2.52%, O=C(O)c1ccc(NC(=O)c2cccs2)cc1 -9.2%, COc1ccc(S(=O)(=O)NC2(C(F)(F)F)N=C3SCCN3C2=O)cc1 (stereo not drawn) 0.29%, CCN(CC)C(=O)N1CCN(C(=O)c2ccc(C)cn2)CC1 0.26%, Cc1oc(-c2cccc(Cl)c2)[n+]([O-])c1C -1.38%, Cc1cc(C)c(C)c(S(=O)(=O)Nc2ccc(O)cc2)c1C 0.6%, CCCn1c(C(O)c2ccc(OCC)cc2)nc2ccccc21 (stereo not drawn) 0.49%, Cc1cc(C(=O)O)c(S(C)(=O)=O)s1 -0.75%, COc1ccccc1-c1nc(C(F)(F)F)c(OC)o1 -0.84%, CCOc1cc2[nH]c(=S)n(CCCN3CCCC3=O)c(=O)c2cc1OCC -0.66%, COc1ccc(-c2c(C)nn3c(N4CCC(C(=O)N5CCCCC5)CC4)cc(C)nc23)cc1OC -1.42%, CC(C)CNC(=O)c1cc(-c2ccc(Br)cc2)on1 -0.25%, O=C1CC(c2cccc(F)c2)C2=C(CCCC2=O)N1 (stereo not drawn) -0.41%, Cc1ccc(C(c2sc3nc(C)nn3c2O)N2CCN(c3ccc(F)cc3)CC2)cc1 (stereo not drawn) -0.24%, Cc1ncn(C23CC4CC(CC(O)(C4)C2)C3)n1 -1.21%, Cc1noc(C)c1S(=O)(=O)Nc1ccc(C(=O)O)cc1 1.24%, COc1ccc(N2C(=O)CCC(C(=O)N(C)C3CCCCC3)C2c2ccc(OC)c(OC)c2)cc1 (stereo not drawn) -1.19%, CCCCNC(=O)c1c[nH]c2ccc(S(=O)(=O)Nc3ccc(OCC)cc3)cc2c1=O 0.53%, Cc1nn(-c2ccccc2)c2[nH]c(C(F)(F)F)cc(=O)c12 0.28%, CC(NC(=O)CN1CCN(Cc2ccc(Cl)cc2)C1=O)c1ccc2c(c1)OCCO2 (stereo not drawn) 0.26%, CC(=O)Nc1cc2ccc(OC(C)=O)cc2oc1=O 0.02%, COc1ccccc1N1CCN(c2nc3ccccc3n3nnnc23)CC1 22.2%, CCOC(=O)c1sc(=S)n2c1[nH]c(=O)c1ccc(C(=O)OC)cc12 0.98%, CCC1Oc2ccc(Cl)cc2N(CC(=O)O)C1=O (stereo not drawn) -0.77%, CCn1cc(C(=O)NC2CCCCCC2)c(=O)c2cc(S(=O)(=O)N3CCCCC3)ccc21 -0.53%, C#CCN1C(=O)C(O)(CC(=O)c2cc(OC)ccc2OC)c2ccccc21 (stereo not drawn) -0.27%, CC(=O)Nc1nonc1-c1nc2ccccc2n1Cc1ccccn1 5.18%, O=C(C(NS(=O)(=O)c1cccc2nsnc12)c1ccccc1)N1CCN(c2ccccn2)CC1 (stereo not drawn) 0.34%, COc1ccc(C2C(C(=O)Nc3ccccc3OC)=C(C)Nc3nnnn32)c(OC)c1 (stereo not drawn) -0.27%, COc1ccccc1C(=O)NCCn1cc(SCC(=O)NCc2ccco2)c2ccccc21 0.52%, COc1cccc(NC(=O)Cn2cnc3sc(C)c(S(=O)(=O)N4CCN(C)CC4)c3c2=O)c1 -0.73%, Nc1nonc1C(=O)NCCc1ccccc1 -0.31%, COC(=O)C1C(=O)c2c([nH]c(C(=O)OCCSC)c2C)CC1C (stereo not drawn) -0.89%, Fc1ccc2nc(N3CCCCC3)sc2c1 0.07%, CCn1c(SCC(=O)Nc2nccs2)nnc1-c1ccncc1 1.46%, COc1ccc(NC(=O)CN2CCN(S(=O)(=O)c3ccc(F)cc3)CC2)cc1Cl 0.32%, O=C1CC(c2cccc(Br)c2)C2=C(CCCC2=O)N1 (stereo not drawn) 2.93%, O=C(CN1CCN(c2ncc(C(F)(F)F)cc2Cl)CC1)Nc1ccc2c(c1)OCO2 2.15%, Cc1ccccc1N1CC(c2nc3ccccc3[nH]2)CC1=O (stereo not drawn) 2.43%, CCOC(=O)CN1C(=O)C(O)(CC(=O)c2ccccn2)c2ccccc21 (stereo not drawn) 0.68%, O=C(CCCN1C(=O)C2C3C=CC(C3)C2C1=O)N1CCN(c2ccccc2)CC1 (stereo not drawn) -1.14%, C=CCn1c(COc2ccccc2F)nnc1SCC(=O)N1CC(=O)Nc2ccccc21 -0.82%, Cc1nc2ncnn2c(C)c1CCC(=O)N1CCN(C(=O)c2ccco2)CC1 -0.22%, CCOc1ccccc1NC(=O)C1CCC(CNc2c(N3CCOCC3)c(=O)c2=O)CC1 (stereo not drawn) 0.11%, O=C(CN1C(=O)C2C3C=CC(C3)C2C1=O)NCCc1ccccc1Cl (stereo not drawn) -3.34%, CCCn1cc(SCC(N)=O)c2ccccc21 -0.93%, COc1ccc(C(=O)N(CCN2CCOCC2)CC(=O)NC2CCCC2)cc1OC 1%, Nc1nonc1-c1nc2ccccc2n1CCC(=O)O 1.19%, CCN(CCCNC(=O)C1CCN(S(=O)(=O)c2cnc[nH]2)CC1)c1ccccc1 0.49%, O=c1c2[nH]c3ccc(Cl)cc3c2ncn1Cc1ccccn1 -0.64%, CC(=O)NCC(=O)N(C)C(C(=O)Nc1ccc2c(c1)OCCO2)c1ccccc1 (stereo not drawn) 2.08%, CNC(=O)c1ccc2nc(NC(C)=O)sc2c1 3.41%, O=C(NCc1cccs1)c1ccc2c(c1)ncn2C1CCCC1 0.01%, CC12CN3CC(C)(CN(C1)C3c1ccc(Cl)cc1Cl)C2=O (stereo not drawn) 1.12%, O=C(CN1CCN(c2ccccc2F)CC1)c1ccc2c(c1)OCO2 -0.87%, CCCn1nnc2sc3c(c2c1=O)CCC(C)C3 (stereo not drawn) -0.93%, Cc1c2cn[nH]c(=O)c2c(C)n1Cc1ccc(F)cc1 2.63%, CCCCN(CC)C(=O)CN(C)S(=O)(=O)c1cccc2nsnc12 -0.83%, CCCNC(=O)Nc1ccccc1C(=O)Nc1ccc(OC)cc1 0.82%, CCOC(=O)C1CCN(C(=O)c2oc3ccc(S(=O)(=O)N4CCCCCC4)cc3c2C)CC1 0.89%, CCC(C(=O)Nc1ncccn1)(C(F)(F)F)C(F)(F)F -0.33%
